# Screening results (PubChem BioAssay)
# MITF inh: MITF inhibitors, primary screen, biochemical, AlphaScreen, human. Microphthalmia-associated transcription factor (Homo sapiens), O75030. AlphaScreen MITF homodimerization, bead proximity signal. inhibition, % at 2.6 µM. hit rate 0.91% among 650,000; in the data active means inhibition above about 50%;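 further: 0% = vehicle wells with protein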
# FBW7 activator: FBW7 E3 ligase activators, primary screen, biochemical, AlphaScreen, human; AlphaScreen FBW7–phospho-cyclin E peptide binding, activator screen; AID 1259310, 2017; hit rate 0.13% among 650,000; normalized activity (activation), % at 26.1 µM; F-box/WD repeat-containing protein 7 (Homo sapiens), Q969H0; in the data active means normalized activity above about 1.9%;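 further: purified mutant Fbw7 with reduced substrate affinity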
# TEAD-YAP block: TEAD-YAP interaction inhibition, primary screen, TEAD-YAP interaction inhibitor project, luminescence, HEK-TIYL cells | TEAD-Gal4/YAP UAS-luciferase luminescence | inhibition, % at 9.12 µM | hit rate 1.4% among 640,000; in the data active means inhibition above about 32%;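 further: 0% = median of test compound wells and 100% = reference inhibitor wells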
# GPR151 ag: activators of human GPR151, primary screen, cell-based, PathHunter beta-arrestin, luminescence. G-protein coupled receptor 151 (Homo sapiens), Q8TDV0. PathHunter beta-arrestin GPR151 cells. activation, % at 11.2 µM. hit rate 1% among 650,000; in the data active means activation above about 4.9%;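 further: 0% = median of compound wells and 100% = cells with positive control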
# Target sequence (Q8TDV0 whole entry, looked up): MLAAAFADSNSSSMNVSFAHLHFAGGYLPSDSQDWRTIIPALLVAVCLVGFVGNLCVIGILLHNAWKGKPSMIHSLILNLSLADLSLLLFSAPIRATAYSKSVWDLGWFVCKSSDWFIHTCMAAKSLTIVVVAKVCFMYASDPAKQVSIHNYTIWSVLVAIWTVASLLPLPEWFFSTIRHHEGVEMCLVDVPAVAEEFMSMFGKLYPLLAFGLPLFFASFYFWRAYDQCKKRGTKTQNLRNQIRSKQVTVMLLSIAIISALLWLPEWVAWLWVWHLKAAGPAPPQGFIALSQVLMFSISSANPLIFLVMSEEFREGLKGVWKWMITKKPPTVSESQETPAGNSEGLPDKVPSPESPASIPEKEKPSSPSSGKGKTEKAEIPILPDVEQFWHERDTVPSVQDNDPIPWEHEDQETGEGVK
# * hit, by the source's call. Most compounds without a hit are left out; they make up all but 3.5% or so of the library.
SMILES,MITF inh,FBW7 activator,TEAD-YAP block,GPR151 ag
O=C(N/N=C/c1ccc(O)cc1O)c1ccc(-c2ccccc2)cc1,6,0,45*,0
COc1ccc(S(=O)(=O)N2CCN(CC(=O)c3ccc(O)c(O)c3)CC2)cc1,81*,0,-2,-2
COc1cc(/C=N/NC(=O)c2nnn(-c3nonc3N)c2CN(C)C)ccc1O,6,0,8,0
CCN1/C(=C/c2ccc3ccccc3[n+]2CC)Sc2ccc(OC)cc21,18,0,90*,1
Cc1cccc([N+](=O)[O-])c1NCc1ccc(N(C)C)cc1,11,0,1,0
COc1ccc2oc(=O)c(-c3csc(Nc4ccccc4OC)n3)cc2c1,-5,0,48*,1
Nc1nc(Nc2cccc(C(F)(F)F)c2)nc(C(F)(F)F)n1,-12,0,-29,-3
Cc1ccc(N2CCN(C(=O)Cc3nn(C)c(=O)c4ccccc34)CC2C)cc1 (stereo not given),5,0,38*,0
Cc1ccc(Cn2ncc3c(NCCCN4CCOCC4)ncnc32)cc1,-11,0,-1,0
Cc1ccc(NC(=O)/C(C#N)=C\c2ccccc2O)cc1,9,0,30,-1
Cc1cccc(NC(=O)/C(C#N)=C\c2ccccc2O)c1,11,0,-51,0
CCOC(=O)C1=C(C)N=c2s/c(=C\c3cc(Br)c(O)c(Br)c3)c(=O)n2C1c1ccc(OC)cc1 (stereo not given),0,0,-1,2
COC(=O)c1cccc2c1NC(c1ccc(C(=O)O)cc1)C1CC=CC21 (stereo not given),68*,-2,5,1
CC(C)n1cc(-c2cnc3ccccc3n2)cn1,-1,0,72*,-8
c1cncc(Nc2nc(NCCN3CCOCC3)c3ncn(C4CCCCC4)c3n2)c1,-2,0,42*,-1
CC(=O)c1cccc(-c2nc(NCCN3CCOCC3)c3ncn(-c4ccccc4)c3n2)c1,14,0,66*,1
COCCNC1CCc2c(sc3ncn(Cc4ccc(C)cc4)c(=O)c23)C1 (stereo not given),-10,0,-6,2
O=C(c1ccccc1)N1CCN(CC2CC=CCC2)CC1 (stereo not given),41,0,-4,-1
CCN(CC)C(=O)Cn1cc(C(=O)C(N)=O)c2ccccc21,9,0,-8,-2
Cn1c(-c2ccccc2)cnc1NC(=O)c1ccccc1,4,0,57*,-1
Cc1ccc(-n2nc3ccc(N)cc3n2)c(C)c1,9,0,40*,0
Cc1ccc(NC(=O)C(=O)NCC2CCCN2S(=O)(=O)c2ccc(C)cc2)cc1 (stereo not given),8,1,4,-1
COC(=O)/C=C1\S/C(=N\N=C\c2ccc(Cl)cc2)NC1=O,12,0,6,-1
COc1ccccc1N1CCN(CC(=O)Nc2ccccc2)CC1,-2,1,8,0
NC(=O)c1sc2nc3c(c(-c4cccs4)c2c1N)CCCCC3,-5,0,36*,1
SMILES,MITF inh,FBW7 activator,TEAD-YAP block,GPR151 ag
O=C(CSc1ccc(-c2ccncc2)nn1)c1ccccc1,10,0,-7,-1
O=C(Nc1ccc2oc(-c3ccccc3F)nc2c1)c1cc([N+](=O)[O-])ccc1Cl,14,0,32*,0
CCOc1ccc(C2=CC(c3cc(OC)c(OC)c(OC)c3)n3nnnc3N2)cc1 (stereo not given),5,0,44*,2
Nc1ccc(-c2nc3cc4ccccc4cc3[nH]2)cc1,-1,0,35*,0
CCOC(=O)c1c(CSc2ccccc2)n(C)c2cc(Br)c(O)cc12,0,0,-1,0
Oc1c(C(Nc2nccs2)c2ccccn2)ccc2cccnc12 (stereo not given),43,0,76*,1
O=C(NCC1CCCN(Cc2cccn2-c2cccnc2)C1)c1n[nH]c2ccccc12 (stereo not given),-2,0,-7,-2
CCOC(=O)c1ccc(NC(=O)/C(C#N)=C/c2ccc(C3CC3C)o2)cc1 (stereo not given),13,0,41*,1
OC1(c2ccc3c(c2)CN(Cc2ccco2)CCO3)CCN(c2ccccc2F)CC1,7,0,2,-1
COc1ccc(OC)c(NC(=O)Cn2cnc3sc(C)cc3c2=O)c1,14,0,-2,-1
